Reference: PubChem BioAssay (EPA / NIEHS)
Where “and” joins values, the source holds several entries; their conditions need not be identical. Equal values may be shown once. Results filed as inconclusive are left out. Calls of active or inactive are those of the source. Rule for the calls, unless noted: active = hit-call score of the fitted dose curve at least 0.9, where 1 is the maximum; inactive = score below 0.9.

What was measured:
[1] = read-out: Interleukin-1 alpha (IL1a), IL1A (gene 3552); experiment: BSK_LPS_IL1a: BioMAP Diversity Plus: LPS Assay for Interleukin-1 alpha (IL1a) Biomarker Activity (AID 2283080); details: primary human HUVEC with PBMC; actives raise or lower the signal
Outline: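 Measured: IL-1 alpha via ELISA at 24 h in LPS-activated human umbilical vein endothelium–PBMC co-culture. Baseline: DMSO, bidirectional fitting.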

[2] = read-out: Monocyte Chemoattractant Protein-1 (MCP1), CCL2 (gene 6347); experiment: BSK_LPS_MCP1: BioMAP Diversity Plus: LPS Assay for Monocyte Chemoattractant Protein-1 (MCP1) Biomarker Activity (AID 2283081); details: primary human HUVEC with PBMC; actives raise or lower the signal;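 for AC50: secreted MCP-1 protein quantified by ELISA in culture supernatant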
Outline: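 LPS-stimulated HUVEC/PBMC co-culture; chemical, 24 h; MCP-1 by ELISA; bidirectional fit vs DMSO; cytotoxicity via SRB (0.1% stain, 10% TCA fix, 560 nm) in parallel wells.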

[3] = BSK_LPS_PGE2: BioMAP Diversity Plus: LPS Assay for Prostaglandin E2 (PGE2) Biomarker Activity (AID 2283082); details: primary human HUVEC with PBMC; actives raise or lower the signal;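 for AC50: secreted prostaglandin E2 measured by ELISA in LPS-stimulated co-culture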
Outline: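 Endpoint derived from bidirectional curve fitting versus DMSO of ELISA-measured PGE2 in LPS-stimulated human primary vascular co-culture (HUVEC with PBMC) harvested at 24 h.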

[4] = read-out: Macrophage colony-stimulating factor (MCSF), CSF1 (gene 1435); experiment: BSK_LPS_MCSF: BioMAP Diversity Plus: LPS Assay for Macrophage colony-stimulating factor (MCSF) Biomarker Activity (AID 2283083); details: primary human HUVEC with PBMC; actives raise or lower the signal
Outline: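 Compound is added to a human vascular primary co-culture of umbilical vein endothelium and blood mononuclear cells. After 24 h, M-CSF is quantified by ELISA. Signal changes are fitted in both directions against DMSO.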

[5] = read-out: Tissue Factor, F3 (gene 2152); experiment: BSK_LPS_TissueFactor: BioMAP Diversity Plus: LPS Assay for Tissue Factor Biomarker Activity (AID 2283084); details: primary human HUVEC with PBMC; actives raise or lower the signal
Outline: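 In this co-culture system of umbilical vein endothelium with PBMC, stimulated with LPS, cell-surface CD142 is detected by ELISA at 24 h. Endpoint values derive from bidirectional fitting, DMSO serving as baseline.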

[6] = read-out: Tumor necrosis factor (Homo sapiens) (UniProt P01375); experiment: BSK_LPS_TNFa: BioMAP Diversity Plus: LPS Assay for Tumour Necrosis Factor alpha (TNFa) Biomarker Activity (AID 2283085); details: primary human HUVEC with PBMC; actives raise or lower the signal
Outline: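 Primary human vascular co-culture of HUVEC and PBMC; TNFa ELISA 24 h after treatment, analysed as increase or decrease relative to DMSO control.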

[7] = read-out: Vascular cell adhesion molecule 1 (VCAM1), VCAM1 (gene 7412); experiment: BSK_LPS_VCAM1: BioMAP Diversity Plus: LPS Assay for Vascular cell adhesion molecule 1 (VCAM1) Biomarker Activity (AID 2283086); details: primary human HUVEC with PBMC; actives raise or lower the signal
Outline: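 Primary human vascular co-culture (umbilical vein endothelium plus PBMC) stimulated with LPS received chemical; 24 h later VCAM-1 was read by ELISA. Overt cytotoxicity was assessed by sulforhodamine B staining of parallel cultures at the same time point.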

CD38, CD38 (gene 952) = experiment: BSK_SAg_CD38: BioMAP Diversity Plus: SAg Assay for CD38 Biomarker Activity (AID 2283087); details: primary human HUVEC with PBMC; actives raise or lower the signal
Outline: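 Fluorescence ELISA of cell-surface CD38 served as the read-out, with either increase or decrease fitted against DMSO controls. Cells were a human umbilical vein endothelium plus PBMC co-culture under SEB/TSST-1 stimulation, measured 24 h after dosing.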

CD40, CD40 (gene 958) = experiment: BSK_SAg_CD40: BioMAP Diversity Plus: SAg Assay for CD40 Biomarker Activity (AID 2283088); details: primary human HUVEC with PBMC; actives raise or lower the signal
Outline: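 Fluorescence ELISA read-out of CD40 from umbilical vein endothelium plus peripheral blood mononuclear cells, sampled 24 h after dosing. Values come from bidirectional curve fitting with DMSO as baseline.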

CD69, CD69 (gene 969) = experiment: BSK_SAg_CD69: BioMAP Diversity Plus: SAg Assay for CD69 Biomarker Activity (AID 2283089); details: primary human HUVEC with PBMC; actives raise or lower the signal;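 for AC50: cell surface CD69 protein quantified by ELISA with fluorescence detection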
Outline: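 HUVEC co-cultured with PBMC were dosed with chemical, and CD69 was measured by ELISA with fluorescence read-out 24 h later. Bidirectional curve fitting used DMSO as negative control and activity baseline.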

[8] = read-out: Monocyte Chemoattractant Protein-1 (MCP1), CCL2 (gene 6347); experiment: BSK_SAg_MCP1: BioMAP Diversity Plus: SAg Assay for Monocyte Chemoattractant Protein-1 (MCP1) Biomarker Activity (AID 2283090); details: primary human HUVEC with PBMC; actives raise or lower the signal
Outline: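 MCP-1 levels in the endothelial–PBMC SAg co-culture were quantified by ELISA at 24 h post-dosing; both increases and decreases versus DMSO scored. Cytotoxicity monitored by SRB total protein in parallel cultures.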

[9] = read-out: E-selectin (Homo sapiens) (UniProt P16581); experiment: BSK_SAg_Eselectin: BioMAP Diversity Plus: SAg Assay for Eselectin Biomarker Activity (AID 2283091); details: primary human HUVEC with PBMC; actives raise or lower the signal
Outline: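 Primary human endothelial cells and peripheral blood mononuclear cells were co-cultured and exposed to chemical for 24 hours. E-selectin levels were then quantified by ELISA, with bidirectional curve fitting normalised to DMSO controls.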

[10] = read-out: Monokine induced gamma interferon (MIG), CXCL9 (gene 4283); experiment: BSK_SAg_MIG: BioMAP Diversity Plus: SAg Assay for Monokine induced gamma interferon (MIG) Biomarker Activity (AID 2283092); details: primary human HUVEC with PBMC; actives raise or lower the signal
Outline: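 HUVEC plus human PBMC co-culture, chemicals dosed and MIG (CXCL9) quantified by ELISA at 24 h. Bidirectional curve fitting against DMSO as negative control and baseline, so both gain and loss of signal count as activity.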

[11] = BSK_SAg_PBMCCytotoxicity: PBMC Cytotoxicity Assessment in the BioMAP Diversity Plus: SAg Assay (AID 2283093); details: primary human HUVEC with PBMC;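 note: PBMC viability measured as Alamar Blue reduction fluorescence at 546/580 nm; fitted both ways against DMSO so a hit may be loss or gain of signal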;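 for AC50: PBMC superantigen activated with SEB plus TSST-1 one hour after compound addition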
Outline: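 Compound added to 75,000 PBMC/well for 1 h; SEB and TSST-1 then added at 20 ng/mL final each; 90 h incubation; Alamar Blue 6 h; read 546/580 nm ex/em. Activity fitted bidirectionally relative to DMSO baseline.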

[12] = read-out: Interleukin-8 (IL8), CXCL8 (gene 3576); experiment: BSK_SAg_IL8: BioMAP Diversity Plus: SAg Assay for Interleukin-8 (IL8) Biomarker Activity (AID 2283094); details: primary human HUVEC with PBMC; actives raise or lower the signal
Outline: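 In this co-culture of human umbilical vein endothelium with peripheral blood mononuclear cells, IL-8 is assayed by ELISA at 24 h. DMSO serves as baseline for bidirectional curve fitting.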

[13] = BSK_SAg_Proliferation: Cell Proliferation Assessment in the BioMAP Diversity Plus: SAg Assay (AID 2283095); details: primary human HUVEC with PBMC;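 note: relative cell number as total protein by SRB absorbance in sub-confluent culture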
Outline: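 Readout is SRB-stained protein (560 nm) in a primary human HUVEC and PBMC co-culture; sub-confluent cultures are read at 96 h. Activity is fitted bidirectionally using DMSO as baseline.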

[14] = BSK_SAg_SRB: Viability Assessment in the BioMAP Diversity Plus: SAg Assay (AID 2283096); details: primary human HUVEC with PBMC;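 note: cells read one day after compound addition; hits may be either gain or loss of signal compared with DMSO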
Outline: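 Total protein by sulforhodamine B staining, 24 h after dosing, in HUVEC–PBMC co-culture; DMSO-referenced bidirectional fitting.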

[15] = target: human CYP19A1, CYP19A1 (gene 1588) (UniProt P11511); experiment: NVS_ADME_hCYP19A1: NovaScreen (NVS) CYP450-related Enzyme Activity (ADME) Assay for human CYP19A1 (AID 2283098; active = hit-call score of the fitted dose curve at least 0.9, where 1 is the maximum)
Chain of human CYP19A1, CYP19A1 (gene 1588) (P11511 whole entry, looked up): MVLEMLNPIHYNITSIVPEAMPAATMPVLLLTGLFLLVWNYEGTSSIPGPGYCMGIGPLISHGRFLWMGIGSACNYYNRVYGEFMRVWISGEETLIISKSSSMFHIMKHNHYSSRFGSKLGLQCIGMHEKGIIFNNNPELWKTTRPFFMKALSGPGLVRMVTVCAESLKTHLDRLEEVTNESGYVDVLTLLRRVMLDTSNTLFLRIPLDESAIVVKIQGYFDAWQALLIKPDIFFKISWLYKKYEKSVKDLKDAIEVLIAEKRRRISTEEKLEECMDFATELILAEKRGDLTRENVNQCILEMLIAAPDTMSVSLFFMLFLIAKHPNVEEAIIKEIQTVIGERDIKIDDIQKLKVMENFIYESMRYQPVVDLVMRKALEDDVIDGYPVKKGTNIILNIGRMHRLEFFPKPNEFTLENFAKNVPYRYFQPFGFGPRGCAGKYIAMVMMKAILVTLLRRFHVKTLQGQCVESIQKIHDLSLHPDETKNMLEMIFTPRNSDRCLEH
Outline: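 Biochem, cell-free; recombinant enzyme + specific substrate; fluorescence intensity at 0.5 h post-dose; 10 uM duplicate primary, conc. series for actives; acetonitrile = negative control/baseline; positive and negative controls on every plate.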

[16] = target: human CYP2D6, CYP2D6 (gene 1565) (UniProt P10635); experiment: NVS_ADME_hCYP2D6: NovaScreen (NVS) CYP450-related Enzyme Activity (ADME) Assay for human CYP2D6 (AID 2283107; active = hit-call score of the fitted dose curve at least 0.9, where 1 is the maximum)
Chain of human CYP2D6, CYP2D6 (gene 1565) (P10635 whole entry, looked up): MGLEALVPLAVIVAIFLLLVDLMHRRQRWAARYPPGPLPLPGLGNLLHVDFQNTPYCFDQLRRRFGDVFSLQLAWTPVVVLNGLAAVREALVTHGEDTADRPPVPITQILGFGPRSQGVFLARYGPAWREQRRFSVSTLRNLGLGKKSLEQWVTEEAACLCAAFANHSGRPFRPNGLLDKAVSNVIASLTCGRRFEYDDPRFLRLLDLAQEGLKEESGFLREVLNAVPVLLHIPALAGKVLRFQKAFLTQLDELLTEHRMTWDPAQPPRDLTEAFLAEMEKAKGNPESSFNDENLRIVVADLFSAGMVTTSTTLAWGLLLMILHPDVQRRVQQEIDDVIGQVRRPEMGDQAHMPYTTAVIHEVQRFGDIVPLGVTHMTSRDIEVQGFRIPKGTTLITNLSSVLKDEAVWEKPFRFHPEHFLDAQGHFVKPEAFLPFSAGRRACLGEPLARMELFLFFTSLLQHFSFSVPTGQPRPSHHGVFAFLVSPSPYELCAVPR
Outline: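 Compounds were first tested in duplicate at 10 uM against recombinant enzyme produced in insect cells, with substrate turnover measured by fluorescence after 1 hour. Decreased signal, referenced to acetonitrile vehicle, was taken as reduced enzyme activity. Active chemicals went on to concentration-response testing.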

Measured: AC50

Chain of Tumor necrosis factor (Homo sapiens) (P01375 whole entry, looked up): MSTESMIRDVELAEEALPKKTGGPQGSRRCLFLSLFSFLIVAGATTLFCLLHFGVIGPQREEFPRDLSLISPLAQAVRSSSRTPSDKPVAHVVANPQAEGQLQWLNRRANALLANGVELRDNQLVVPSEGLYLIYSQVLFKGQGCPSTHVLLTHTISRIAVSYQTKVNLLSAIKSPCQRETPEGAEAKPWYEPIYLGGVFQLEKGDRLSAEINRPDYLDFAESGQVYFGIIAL
Chain of E-selectin (Homo sapiens) (P16581 whole entry, looked up): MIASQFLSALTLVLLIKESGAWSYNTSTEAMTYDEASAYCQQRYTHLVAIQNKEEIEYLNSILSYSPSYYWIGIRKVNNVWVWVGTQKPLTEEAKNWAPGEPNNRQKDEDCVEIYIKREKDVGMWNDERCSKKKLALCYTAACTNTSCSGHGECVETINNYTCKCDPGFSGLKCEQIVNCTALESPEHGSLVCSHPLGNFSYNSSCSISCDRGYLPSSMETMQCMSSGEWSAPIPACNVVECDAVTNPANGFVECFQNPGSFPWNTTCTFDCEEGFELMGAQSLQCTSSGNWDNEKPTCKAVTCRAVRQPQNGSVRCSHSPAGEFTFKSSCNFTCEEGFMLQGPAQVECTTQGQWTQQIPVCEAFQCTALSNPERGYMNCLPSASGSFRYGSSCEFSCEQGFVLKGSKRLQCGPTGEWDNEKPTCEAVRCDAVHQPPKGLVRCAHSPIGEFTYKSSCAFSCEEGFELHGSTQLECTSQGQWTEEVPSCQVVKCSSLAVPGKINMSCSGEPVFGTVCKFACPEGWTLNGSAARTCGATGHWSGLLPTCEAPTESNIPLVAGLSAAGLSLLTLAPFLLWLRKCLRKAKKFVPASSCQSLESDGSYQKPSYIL

C#CC1(O)CC[C@H]2[C@@H]3CCC4=CCCC[C@@H]4[C@H]3CC[C@@]21C (stereo partly specified)
active: [1] 29.6 µM | [2] 35.7 µM | [4] 29 µM | [5] 31.2 µM | [6] 33.3 µM | [7] 29.9 µM | CD38, CD38 (gene 952) 35.1 µM | CD40, CD40 (gene 958) 30.2 µM | CD69, CD69 (gene 969) 29.7 µM | [8] 31.8 µM | [9] 35.9 µM | [10] 31.8 µM | [11] 20 µM | [12] 20 µM | [13] 12.3 µM | [14] 28 µM
inactive: [3]

CCCCCCCC/C=C\CCCCCCCC(=O)O
inactive: [15]

O=Nc1ccc(O)cc1
active: [16] 3.79 µM
not listed: [15]
inactive: all other assays above

c1ccc(-c2ccccn2)nc1
not listed: [15] | [16]
inactive: all other assays above

COc1ccc2nc(N)sc2c1
not listed: [15] | [16]
inactive: all other assays above

CCOC(=O)c1ccccc1C(=C1C=C(Br)C(=O)C(Br)=C1)c1cc(Br)c(O)c(Br)c1
inactive: [11]
active: [1] 17.8 µM and 14.7 µM | [2] 20.8 µM and 20.9 µM | [3] 19.1 µM and 19 µM | [4] 18.7 µM and 17.4 µM | [5] 18.2 µM and 12.6 µM | [6] 19.1 µM and 18.9 µM | [7] 20.2 µM and 19.9 µM | CD38, CD38 (gene 952) 20.4 µM and 18.8 µM | CD40, CD40 (gene 958) 19.4 µM and 19.1 µM | CD69, CD69 (gene 969) 15.1 µM and 15.6 µM | [8] 20.7 µM and 21 µM | [9] 20.1 µM and 18.8 µM | [10] 22.2 µM and 23 µM | [12] 19 µM and 18 µM | [13] 18.3 µM and 20.1 µM | [14] 21.1 µM and 18.9 µM

C=CCOc1c(Br)cc(Br)cc1Br
active: [2] 0.054 µM
not listed: [15] | [16]
inactive: all other assays above

S=C(NC1CCCCC1)NC1CCCCC1
not listed: [15] | [16]
inactive: all other assays above
